# Shown are actives, neighbours in structure and some others; about 4.2% of the full set was active somewhere.
# SW480 rereplic – A quantitative high throughput screen for small molecules that induce DNA re-replication in SW480 colon adenocarcinoma cells; SW480 DNA re-replication, Hoechst DNA content imaging, 48 h; Potency, µM (doses to about 46.1 µM), for the others: at the top dose re-replication activation, most hits filed as activators; 340,000 tested, 1.8% active; also: % of control where 0% means no effect; nearly all actives have a fitted effect of over 55% in size
#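 250 cells/well; 23 nL cpd via pin tool; 48 hr, 37 C, 5% CO2; Hoechst 40 min; imager read of total nuclear intensity, ex 405/em 500-530 nm.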
# A-T KAP1 phos – qHTS Assay for Identifying a Potential Treatment of Ataxia-Telangiectasia; F2112 A-T fibroblasts, KAP-1 phosphorylation AlphaLISA; neocarzinostatin DNA damage 30 min before lysis; Potency, µM (series often up to 57.5 µM), for the others: at the top dose activation, actives largely listed as activators; 320,000 tested, 0.19% active; also: % of control where 0% means no effect; nearly all actives have a fitted effect of over 45% in size
#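 ATM-like activity read as KAP-1 phosphorylation via AlphaLISA donor/acceptor antibody pairs after lysis and 6 hr at 25C. Cells were ATM-null patient fibroblasts (F2112, hTERT), dosed 60 min, then exposed to the DSB inducer NCS for 30 min.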
# MCF10A rerep – A quantitative high throughput screen for small molecules that induce DNA re-replication in MCF 10a normal breast cells; MCF 10A DNA re-replication, Hoechst nuclear intensity, 48 h; 350,000 tested, 2.9% active; Potency, µM (titrated, usually from 46.1 µM), for the others: top-dose activity, positive = re-replication, usual class: activators; also: % of control where 0% means no effect; nearly all actives have a fitted effect of over 50% in size
# Integrin act MD – qHTS for Activators of Integrin-Mediated Alleviation for Muscular Dystrophy; Potency, µM (titrated, usually from 38.3 µM), inactives show at the top dose activation, most hits filed as activators; AID 624291, 2012; 350,000 tested, 0.064% active; alpha7betagal myoblasts, beta-gal FDG fluorescence, 48 h;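 also: 100% = response of the positive control SU9516; nearly all actives have a fitted effect of over 60% in size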
#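 alpha7betagal+/- myoblasts (passage 13, 250/well) treated 48 h at 37C with compounds at 1:260 dilution of DMSO stock. Lysed, then beta-galactosidase activity read as FDG fluorescence (ex 480/em 540) after 30 min, with pre-read for autofluorescence.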
# Mito fusion act – qHTS Assay for Small Molecule Inhibitors of Mitochondrial Division or Activators of Mitochondrial Fusion | S. cerevisiae fusion-defective mutant growth rescue, CellTiterGlo 48 h | Potency, µM (top dose mostly 46.1 µM), for the others: top-dose growth rescue (activation), most hits filed as activators | 320,000 tested, 0.23% active | AID 485298, 2010; also: % of control where 0% means no effect; nearly all actives have a fitted effect of over 45% in size
#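 Luminescent cell viability in 1536-well qHTS format served as the measure of rescued growth in ts fusion-mutant S. cerevisiae cultured on non-fermentable YPEG for 48 hours at 37C.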
# The depositor's hits bear a star; ? = inconclusive; / = no result given; [ ] = remark or other dose. Calls follow the shape of the dose curve; as a rule, active = well fitted activation curve with a large enough effect; inconclusive = small, poorly fitted or top-dose-only effect; inactive = no such curve, though single readings can be large or run the other way. Potency is read from the fitted curve at half-maximal effect.
SMILES,SW480 rereplic,A-T KAP1 phos,MCF10A rerep,Integrin act MD,Mito fusion act
O=C(CN1CCCC1)Nc1ccccc1Sc1ccccc1,3%,1%,11%,-16%,2%
CCN(CC)c1ccc(NC(=O)c2cccc(F)c2)c(C)c1,18µM*,-5%,?,16%,4%
Cc1ccc(S(=O)(=O)N2CCN(C(=O)c3cccs3)CC2)c(C)c1,4.1µM*,2%,3%,-18%,-2%
CC(=C/C(=O)O)/C=C/c1ccc([N+](=O)[O-])cc1,-6%,5%,11%,-15%,1%
C#CCn1c(=NC(=O)c2cccs2)sc2cccc(OCC)c21,3%,2%,11%,15%,5%
Cc1cccc(NC(=O)c2ccc(N3CCCCC3)c([N+](=O)[O-])c2)n1,-5%,-6%,10µM*,-21%,-22%
CCOc1ccc(NS(=O)(=O)c2cnc(Cl)c(Cl)c2)cc1,?,-11%,4.1µM*,0%,-6%
O=C1NC2=C(C(=O)CCC2)C(c2ccc([N+](=O)[O-])cc2)N1 (stereo not given),-3%,-8%,-5%,-19%,-3%
Cc1ccc(C(=O)c2oc3ccccc3c2N)cc1,?,-4%,10µM*,-13%,?
N#Cc1c(C(F)(F)F)cc(-c2cccc(Cl)c2)[nH]c1=O,?,30%,16µM*,15%,-5%
COc1ccc(/C=C/c2cc(O)cc(OC3OC(CO)C(O)C(O)C3O)c2)cc1 (stereo not given),0.18µM*,/,-4%,/,/
CCCC/C(O)=C1\C(=O)CC(C)(C)CC1=Nc1ccccc1OC,9%,2%,?,-20%,13%
C/C(=N\NC(=O)c1ccc(N/N=C(\C)c2ccc(O)cc2)cc1)c1ccc(O)cc1,9%,1%,21µM*,-30%,-2%
c1ccc(N=NC2=NN(c3ccccc3)CS2)cc1,/,/,/,-6%,/
COc1ccc(C(C)C)cc1S(=O)(=O)n1cnc(C)c1,21µM*,3%,?,-15%,6%
O=C1NC(Cc2c[nH]c3ccccc23)C(=O)N1CCOc1ccc(F)cc1 (stereo not given),-3%,/,6%,-22%,-5%
Cc1nc(SCC(=O)NCC2CCCO2)c2cc(-c3ccccc3)sc2n1 (stereo not given),-3%,5%,21µM*,-11%,18%
Oc1ccccc1/C=N/NC(=S)NC1CC2CC1C1C=CCC21 (stereo not given),?,3%,21µM*,-25%,9%
COc1ccc(NC(=O)CN2CCC(C(=O)c3ccc(C)cc3)CC2)c(OC)c1,-44%,11%,?,-29%,9%
CC(C)C(=O)Nc1cccc(COc2ccccc2CN(Cc2ccccc2)C(=O)OC(C)(C)C)c1,?,/,12µM*,-1%,/
Fc1ccc(/C=C2\CCCC3=C2NC(=S)NC3c2ccc(F)cc2)cc1 (stereo not given),-10%,-7%,-2%,/,16%
COc1ccc(Cn2c(N)c(C#N)c3nc4ccccc4nc32)cc1OC,10µM*,1%,?,-8%,2%
CCOc1cc2c3c(c1)C1(OCCO1)C(=O)N3C(C)(C)CC2C (stereo not given),-6%,6%,13%,-15%,6%
CCc1cccc(C)c1NC(=S)NCC(c1cccnc1)N(C)C (stereo not given),1%,0%,-3%,12%,29%
Cc1cc(C(=O)NNC(=O)c2ccc(C)c([N+](=O)[O-])c2)c(C)o1,-12%,0%,-6%,-20%,4%
SMILES,SW480 rereplic,A-T KAP1 phos,MCF10A rerep,Integrin act MD,Mito fusion act
CC(C)=CCOc1ccc(/C=C/C(=O)c2ccc(OCC=C(C)C)cc2OCC(=O)O)cc1,-3%,/,12µM*,/,/
CC(C)C[C@H]1CNC(=S)N1CC1CCN(CCCC2CCCCC2)CC1,-2%,/,?,-15%,/
Cc1cc(S(=O)(=O)N2CCN=C2c2ccccc2)ccc1F,-1%,-2%,3%,5%[7.66 µM],0%
C[C@@H]1CCCCO[C@H](CN(C)Cc2ccc(C(=O)O)cc2)[C@@H](C)CN([C@H](C)CO)C(=O)c2cc(NC(=O)CCC(F)(F)F)ccc2O1,/,/,/,-16%,/
O=S(=O)(Nc1nc2ccccc2nc1N1CCc2ccccc2C1)c1ccc(Br)cc1,0%,-3%,15µM*,?,10%
O=C(Cn1ncc(Cl)c(Cl)c1=O)NC1CCS(=O)(=O)C1 (stereo not given),?,14%,?,-9%,-3%
O=C(CCNS(=O)(=O)c1ccccc1F)NCc1ccc2c(c1)OCO2,-2%,3%,8%,15%,2%
COc1ccccc1NC(=O)Cn1nnc(-c2ccccc2NC(=O)c2ccco2)n1,30%,2%,?,-3%,-4%
Cc1ccc(C)c(NC(=O)CN2C(=O)NC(CCc3ccccc3)C2=O)c1 (stereo not given),-37%,11%,16%,24%,/
Cc1cc(C(F)(F)F)c(C#N)c(SCC(=O)Nc2nc3cc(Br)ccc3s2)n1,?,/,13µM*,-19%,8%
CCC/C=N/NC(=O)c1[nH]c2c([N+](=O)[O-])cccc2c1C,18µM*,4%,6.5µM*,-27%,-3%
COc1ccc(NC(=O)COc2ccc(/C=C/c3cc[n+](C)cc3)cc2OC)cc1,8.2µM*,3%,?,-9%,10%
CC(=O)Nc1ccc(S(=O)(=O)NCCSCc2c(Cl)cccc2Cl)cc1,6%,0%,23µM*,-28%,1%
CC(=O)Oc1cc2c(c3ccccc13)CCC2=O,-7%,/,15%,-11%,/
Nc1c(S(=O)(=O)c2ccccc2)c2nc3ccccc3nc2n1Cc1ccco1,?,22µM*,?,0%[7.66 µM],5%
CCCCn1c(=N)c(S(=O)(=O)c2ccc(Br)cc2)cc2c(=O)n3cccc(C)c3nc21,?,-2%,16%,29%,3%
Cc1cc(Br)ccc1OCC(=O)N(Cc1nc(-c2ccccc2)no1)C(C)C,?,7%,18µM*,-12%,22%
Cc1ccccc1CSc1nc2[nH]ncc2c(=O)[nH]1,-75%,-1%,-13%,0%,4%
OC(COc1ccc(OCC(O)CN2CCCCCC2)cc1)CN1CCCCCC1 (stereo not given),-8%,-7%,-3%,-61%,-3%
COc1ccc(-c2ccoc2)cc1[C@H]1[C@H]2C=CC[C@@H](C)[C@@H]2C(=O)N1Cc1ccccc1,7%,13%,18µM*,-21%,-60%
COc1ccc(CC(=O)Nc2cccc3c2CCCC3)cc1,3%,2%,12%,30%,2%

# Compound activity (PubChem BioAssay)
